Experimental findings from PubChem BioAssay (NCI) are described below.

Compounds without any hit were thinned out: in the full panel of roughly 79,000, 15% have a hit. Unmarked numbers belong to inactive results. The source made the active and inactive calls. No stated cut-off is given here; in the data, active means growth inhibition above about 70%; inactive means the rest.

Assay [1] in a line: NCI Yeast Anticancer Drug Screen. Data for the rad50 strain (AID 155).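 Further: 0% = growth of vehicle-only cultures of the same strain.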 Particulars: S. cerevisiae rad50 strain growth inhibition; at 50.0 µM; stronger effect = higher value. A digest of the protocol: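 Genetically altered yeast (DNA repair pathway); compound treatment; growth inhibition vs vehicle ctrl.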
A short description of assay [2]: NCI Yeast Anticancer Drug Screen. Data for the mec2-1 strain (AID 157). Particulars: S. cerevisiae mec2-1 strain, at 50.0 µM, stronger effect = higher value. In outline: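 Compounds were applied to mec2-1 yeast cells. Their growth was then compared with that of vehicle-treated cultures to give growth inhibition.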
Assay [3] is described as follows: NCI Yeast Anticancer Drug Screen. Data for the sgs1 mgt1 strain (AID 161).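 Further: 0% = growth of cultures given vehicle only.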 Particulars: S. cerevisiae sgs1 mgt1 strain, at 50.0 µM, stronger effect = higher value. In outline: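 Growth of a repair-deficient yeast mutant was monitored after compound treatment and expressed as inhibition relative to vehicle-treated cultures.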
Assay [4] can be described thus: NCI Yeast Anticancer Drug Screen. Data for the cln2 rad14 strain (AID 165).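 Further: 0% = growth equal to vehicle treated cultures.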 Particulars: S. cerevisiae cln2 rad14 strain, at 50.0 µM, stronger effect = higher value. A digest of the protocol: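 Strain: cln2 rad14 yeast, altered in cell cycle control and DNA damage repair. Read-out: growth inhibition vs vehicle.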
Assay [5] is described as follows: NCI Yeast Anticancer Drug Screen. Data for the bub3 strain (AID 167). Particulars: S. cerevisiae bub3 mutant strain, at 50.0 µM, stronger effect = higher value. In outline: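 Yeast carrying a defined mutation is treated with each compound, and growth is compared with that of vehicle-exposed cells to give inhibition.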
The nature of assay [6]: NCI Yeast Anticancer Drug Screen. Data for the mlh1 rad18 strain (AID 175). Particulars: S. cerevisiae mlh1 rad18 strain growth inhibition; at 50.0 µM; stronger effect = higher value. In outline:
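A repair-deficient yeast strain is exposed to test compound, and growth is scored relative to vehicle-treated controls.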

Take `C/C(=N\Nc1ccc([N+](=O)[O-])cc1[N+](=O)[O-])C1(C)CC=CCC1C` (stereo unspecified): the growth inhibition is -3.9% in assay [1]; -3.35% in assay [2]; 0.4% in assay [3]; 6.05% in assay [4]; -1.7% in assay [5]; -1.45% in assay [6].

For the compound `O=C(/C(=C(/[O-])C(F)(F)F)[n+]1ccc2ccccc2c1)C(F)(F)F`, the growth inhibition is -16.4% in assay [1]; -2.4% in assay [2]; -5.3% in assay [3]; -40.1% in assay [4]; -28.6% in assay [5]; -0.4% in assay [6].

With `CCOC(=O)c1sc2c(c1OC(=O)c1ccccc1)c(=O)n(-c1ccccc1)c(=S)n2-c1ccccc1`, the growth inhibition is 21% in assay [1]; 15.9% in assay [2]; 30.1% in assay [3]; 24.9% in assay [4]; 29.2% in assay [5]; 33.7% in assay [6].

As for `O=C1C(=O)c2ccccc2C(O)=C1CN(CCO)CCO`, the growth inhibition in assay [1] was 10.8%; in assay [2] it was 19.8%; in assay [3], 24.2%; in assay [4], -8.25%; in assay [5], 23.4%; in assay [6], 26.2%.

Turning to `CC(=O)c1cc(Cl)ccc1OCC(O)CNc1ccc(Cl)cc1C(=O)c1ccccc1` (stereo unspecified), the growth inhibition was 17.6% in assay [1]; 37.6% in assay [2]; 10.3% in assay [3]; 34% in assay [4]; -3.85% in assay [5]; 7.15% in assay [6].

Turning to `COC(=O)c1c(O)ccc(O)c1C(=O)OC`, the growth inhibition in assay [1] is -15.7%; in assay [2], -18.4%; in assay [3], -13.6%; in assay [4], -16.6%; in assay [5], -6.4%; in assay [6] it was -21.6%.

On to `Cc1cc(=O)n2c(c1)[nH]c1ccccc12`, for which the growth inhibition in assay [1] is 3.25%; in assay [2] it was 0.3%; in assay [3], -5.55%; in assay [4], -0.95%; in assay [5] it was 1.75%; in assay [6] it was 1.65%.

Regarding `COC1(OC)C(c2ccc([N+](=O)[O-])cc2)C([N+](=O)[O-])C1(OC)OC` (stereo unspecified), the growth inhibition in assay [1] is -14.1%; in assay [2], -16.1%; in assay [3], -32%; in assay [4], -11.4%; in assay [5] it was -8.4%; in assay [6], -17.6%.

`Cc1nn(C)c2ncnc(N)c12`: the growth inhibition in assay [1] is 10.8%; in assay [2], 0.55%; in assay [3], 17%; in assay [4], -7.8%; in assay [5], -8.85%; in assay [6] it was 7.7%.

With `CCOC1(C)Oc2cc3c(cc2C(c2cc(OC)c(OC)c(OC)c2)C1C)OCO3` (stereo unspecified), the growth inhibition in assay [1] is 12.4%; in assay [2], 1.55%; in assay [3], -6.75%; in assay [4], -29.4%; in assay [5] it was 1.4%; in assay [6], 32.5%.

`O=c1cc(-c2ccc(F)cc2)oc2ccccc12`: the growth inhibition in assay [1] is 40%; in assay [2] it was -7.45%; in assay [3] it was -9.05%; in assay [4], 0.95%; in assay [5], 13.7%; in assay [6] it was 30.4%.

`O=c1[nH]cc(NCCc2ccccc2)c(=O)[nH]1`: the growth inhibition in assay [1] is 0.75%; in assay [2] it was -4%; in assay [3], -17.4%; in assay [4], -50.9%; in assay [5] it was 7.4%; in assay [6], 1.6%.

Regarding `CN(C)OC(=O)Nc1cccc([N+](=O)[O-])c1`, the growth inhibition in assay [1] is 19.1%; in assay [2], 13.3%; in assay [3], 14.1%; in assay [4], -82.8%; in assay [5] it was 4.8%; in assay [6], -2.6%.

Regarding `O=c1c2ccccc2c2cc3nc4ccc([N+](=O)[O-])cc4c(=O)n3c3cccc1c23`, the growth inhibition in assay [1] was -0.15%; in assay [2] it was -2.65%; in assay [3] it was -15.7%; in assay [4] it was 6.15%; in assay [5], -4.9%; in assay [6], -10.4%.

As to `CCOC(=O)C(=CNc1ccc(S(N)(=O)=O)cc1)C(=O)OCC`, the growth inhibition in assay [1] was 13.7%; in assay [2], 7.95%; in assay [3] it was -31.1%; in assay [4], 5.6%; in assay [5] it was -14%; in assay [6], -26.2%.

Consider `CC1CCCC(C)(C)/C1=N/O` (stereo unspecified), for which the growth inhibition was 16.1% in assay [1]; 20.2% in assay [2]; 12.5% in assay [3]; 12.8% in assay [4]; 20.8% in assay [5]; 6.7% in assay [6].

Regarding `CCCSS[C@H]1NC(=O)[C@H]1NC(=O)COc1ccccc1`, the growth inhibition in assay [1] was 31.1%; in assay [2], 8.5%; in assay [3], 1.4%; in assay [4] it was 3.05%; in assay [5] it was 19.1%; in assay [6], -3.6%.

On to `CC(=O)ONc1nc(C)c(CCC2OCCO2)c(SC(=N)N)n1`, for which the growth inhibition was 28.9% in assay [1]; 27.2% in assay [2]; 30% in assay [3]; 14.9% in assay [4]; -1.7% in assay [5]; 38.2% in assay [6].

Turning to `CCOC(=O)c1ccc(NC=O)cc1`, the growth inhibition was 4.1% in assay [1]; 7.35% in assay [2]; -8.75% in assay [3]; -12.5% in assay [4]; 1.95% in assay [5]; -24.1% in assay [6].

Turning to `CC(=O)c1cc(C(C)=O)c(CC(=O)C(=O)Nc2cccc(C)c2C)nc1CC(=O)C(=O)Nc1cccc(C)c1C`, the growth inhibition is 2.9% in assay [1]; -6.3% in assay [2]; 16.5% in assay [3]; -19.2% in assay [4]; -9.6% in assay [5]; -18.5% in assay [6].

Take `CCN1CCCC(Nc2cc(C)nc(/N=C(\N)Nc3ccc(Cl)c(Cl)c3)n2)C1` (stereo unspecified): the growth inhibition is 97.2% (active) in assay [1]; 98% (active) in assay [2]; 98.4% (active) in assay [3]; 87.3% (active) in assay [4]; 96.1% (active) in assay [5]; 98% (active) in assay [6].
